CXXC DNA block = blocks binding of human MLL CXXC domain to DNA | Q03164 | MLL-CXXC / FITC-HOXA9 DNA fluorescence polarization | Potency, µM (highest dose often 115 µM), for inactives: at the highest dose activity change, negative = inhibition, actives largely listed as inhibitors | actives 0.037% (n = 290,000) | AID 2662; active = well fitted inhibition curve with a large enough effect in the polarisation, with a control signal flat, not every such curve was filed as active; inconclusive = small, poorly fitted or top-dose-only effect, or effect the other way, or a change in a side signal; inactive = no such curve, though single readings can be large or run the other way; the % refers to the polarisation; also: potency is read from the fitted curve at half-maximal effect
Target sequence (Q03164 whole entry, looked up, the tested form may be a part): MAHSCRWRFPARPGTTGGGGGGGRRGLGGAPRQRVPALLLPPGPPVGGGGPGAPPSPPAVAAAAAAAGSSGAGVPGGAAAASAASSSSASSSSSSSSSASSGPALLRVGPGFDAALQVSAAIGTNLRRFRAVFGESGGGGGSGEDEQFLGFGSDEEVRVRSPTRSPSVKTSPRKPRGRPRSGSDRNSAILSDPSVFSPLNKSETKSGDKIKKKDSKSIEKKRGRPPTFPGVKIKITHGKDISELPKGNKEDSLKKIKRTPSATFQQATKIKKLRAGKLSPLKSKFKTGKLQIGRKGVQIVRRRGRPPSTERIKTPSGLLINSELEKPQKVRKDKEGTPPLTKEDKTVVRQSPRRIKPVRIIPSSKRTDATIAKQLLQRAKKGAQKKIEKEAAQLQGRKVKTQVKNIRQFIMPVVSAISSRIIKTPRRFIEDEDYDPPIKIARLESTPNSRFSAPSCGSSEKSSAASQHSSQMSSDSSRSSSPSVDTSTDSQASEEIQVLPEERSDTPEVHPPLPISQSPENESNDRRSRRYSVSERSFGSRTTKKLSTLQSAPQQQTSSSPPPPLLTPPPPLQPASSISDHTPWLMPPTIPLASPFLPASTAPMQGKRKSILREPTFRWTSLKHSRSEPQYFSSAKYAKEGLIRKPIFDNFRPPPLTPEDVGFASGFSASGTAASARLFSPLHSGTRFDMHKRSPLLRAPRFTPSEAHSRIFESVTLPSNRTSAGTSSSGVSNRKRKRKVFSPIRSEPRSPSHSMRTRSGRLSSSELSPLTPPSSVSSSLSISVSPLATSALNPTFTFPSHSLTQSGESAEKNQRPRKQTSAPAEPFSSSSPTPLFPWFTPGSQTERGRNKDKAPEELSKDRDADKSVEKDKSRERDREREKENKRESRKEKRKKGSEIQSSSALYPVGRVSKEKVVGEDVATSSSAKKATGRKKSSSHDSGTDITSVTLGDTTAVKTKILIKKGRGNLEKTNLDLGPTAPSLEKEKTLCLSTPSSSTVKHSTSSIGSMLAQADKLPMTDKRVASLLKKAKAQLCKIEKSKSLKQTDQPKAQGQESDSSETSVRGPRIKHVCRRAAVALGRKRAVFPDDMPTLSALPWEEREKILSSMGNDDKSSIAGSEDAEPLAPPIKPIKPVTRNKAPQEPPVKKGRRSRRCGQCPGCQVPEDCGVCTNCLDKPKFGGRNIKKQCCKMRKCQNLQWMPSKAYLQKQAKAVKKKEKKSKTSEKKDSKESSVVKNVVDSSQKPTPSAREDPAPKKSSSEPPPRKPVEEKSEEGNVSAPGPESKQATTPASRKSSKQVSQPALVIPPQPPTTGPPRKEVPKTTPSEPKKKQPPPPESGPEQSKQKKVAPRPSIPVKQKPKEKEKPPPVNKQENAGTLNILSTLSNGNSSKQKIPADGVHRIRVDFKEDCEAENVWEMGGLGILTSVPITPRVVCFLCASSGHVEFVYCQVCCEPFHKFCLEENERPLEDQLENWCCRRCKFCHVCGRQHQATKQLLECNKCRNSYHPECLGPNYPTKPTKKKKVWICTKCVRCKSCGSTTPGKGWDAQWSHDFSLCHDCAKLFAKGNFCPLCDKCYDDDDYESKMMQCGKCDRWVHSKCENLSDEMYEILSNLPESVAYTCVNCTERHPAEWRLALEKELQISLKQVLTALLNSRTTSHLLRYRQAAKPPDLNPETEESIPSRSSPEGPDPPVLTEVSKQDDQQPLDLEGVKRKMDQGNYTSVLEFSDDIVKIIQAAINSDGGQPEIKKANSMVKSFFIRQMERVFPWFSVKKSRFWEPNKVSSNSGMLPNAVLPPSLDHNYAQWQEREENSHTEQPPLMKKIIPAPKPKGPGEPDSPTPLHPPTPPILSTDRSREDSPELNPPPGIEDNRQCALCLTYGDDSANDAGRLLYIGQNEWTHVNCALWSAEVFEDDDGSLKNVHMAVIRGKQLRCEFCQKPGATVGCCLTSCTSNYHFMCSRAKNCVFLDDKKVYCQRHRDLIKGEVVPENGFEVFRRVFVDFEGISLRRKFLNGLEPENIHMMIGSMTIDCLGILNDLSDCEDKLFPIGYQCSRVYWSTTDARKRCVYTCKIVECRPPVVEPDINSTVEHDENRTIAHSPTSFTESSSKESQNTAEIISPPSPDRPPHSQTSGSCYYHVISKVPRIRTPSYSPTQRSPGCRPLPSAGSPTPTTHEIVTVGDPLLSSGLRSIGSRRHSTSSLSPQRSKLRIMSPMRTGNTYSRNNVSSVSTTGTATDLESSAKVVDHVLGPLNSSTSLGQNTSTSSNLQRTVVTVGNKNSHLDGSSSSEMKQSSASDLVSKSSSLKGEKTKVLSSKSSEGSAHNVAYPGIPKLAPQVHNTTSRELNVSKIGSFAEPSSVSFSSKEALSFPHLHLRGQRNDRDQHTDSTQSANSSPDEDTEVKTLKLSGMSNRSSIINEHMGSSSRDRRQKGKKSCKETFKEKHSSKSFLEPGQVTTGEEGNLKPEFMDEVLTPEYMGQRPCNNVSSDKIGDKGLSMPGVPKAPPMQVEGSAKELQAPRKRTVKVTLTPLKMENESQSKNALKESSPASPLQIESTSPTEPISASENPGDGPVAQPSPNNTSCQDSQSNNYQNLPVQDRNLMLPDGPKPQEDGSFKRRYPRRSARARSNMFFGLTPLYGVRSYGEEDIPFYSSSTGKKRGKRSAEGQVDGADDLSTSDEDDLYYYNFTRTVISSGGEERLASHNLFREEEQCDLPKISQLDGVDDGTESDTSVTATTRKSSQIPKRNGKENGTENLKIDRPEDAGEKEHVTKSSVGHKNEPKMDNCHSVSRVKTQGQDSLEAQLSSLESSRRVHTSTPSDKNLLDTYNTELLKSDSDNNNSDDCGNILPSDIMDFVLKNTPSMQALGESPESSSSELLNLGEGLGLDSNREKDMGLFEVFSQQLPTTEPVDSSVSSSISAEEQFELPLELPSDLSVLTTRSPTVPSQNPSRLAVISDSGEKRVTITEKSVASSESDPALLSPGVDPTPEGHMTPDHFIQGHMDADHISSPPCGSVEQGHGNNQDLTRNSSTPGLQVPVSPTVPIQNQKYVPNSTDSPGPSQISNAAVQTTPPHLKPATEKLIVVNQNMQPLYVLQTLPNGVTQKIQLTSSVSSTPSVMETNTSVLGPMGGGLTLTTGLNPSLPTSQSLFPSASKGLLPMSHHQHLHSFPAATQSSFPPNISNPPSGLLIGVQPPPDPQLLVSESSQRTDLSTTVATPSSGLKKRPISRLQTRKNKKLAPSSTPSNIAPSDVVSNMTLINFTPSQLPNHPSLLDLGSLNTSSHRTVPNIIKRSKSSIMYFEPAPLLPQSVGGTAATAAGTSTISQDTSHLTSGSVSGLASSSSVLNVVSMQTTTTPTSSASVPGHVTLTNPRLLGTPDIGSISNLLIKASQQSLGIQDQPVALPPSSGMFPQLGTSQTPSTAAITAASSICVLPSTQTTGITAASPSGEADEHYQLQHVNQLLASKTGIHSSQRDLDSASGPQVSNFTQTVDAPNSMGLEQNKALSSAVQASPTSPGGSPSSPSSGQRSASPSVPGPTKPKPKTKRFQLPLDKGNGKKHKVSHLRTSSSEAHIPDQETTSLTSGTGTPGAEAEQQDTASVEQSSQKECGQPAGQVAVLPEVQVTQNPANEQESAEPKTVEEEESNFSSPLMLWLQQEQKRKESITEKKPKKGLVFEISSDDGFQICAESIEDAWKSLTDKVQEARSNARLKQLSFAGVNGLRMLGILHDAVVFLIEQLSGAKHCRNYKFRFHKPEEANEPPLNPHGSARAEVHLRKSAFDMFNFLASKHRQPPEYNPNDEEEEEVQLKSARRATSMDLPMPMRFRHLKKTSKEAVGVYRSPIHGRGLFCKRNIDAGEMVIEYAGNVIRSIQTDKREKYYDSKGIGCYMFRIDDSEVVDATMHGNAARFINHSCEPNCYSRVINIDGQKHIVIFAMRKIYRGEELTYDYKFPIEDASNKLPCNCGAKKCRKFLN
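Steps: dispense CXXC domain solution (7 uM) → pin compounds or unlabeled HOX-A9 DNA control → 5 min ambient → add FLSN-HOX-A9 solution (50 nM) → spin → 30 min ambient → fluorescence polarization. Tris pH 7.5/NaCl/DTT/BSA buffer.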
Menin-MLL TR inh = menin-MLL binding inhibition, Texas Red mutant peptide; Menin + Texas Red MLL mutant peptide, fluorescence polarization; Potency, µM (top dose mostly 61.6 µM), for inactives: at the highest dose FP activity change, negative = inhibition, actives largely listed as inhibitors; actives 0.23% (n = 270,000); active = well fitted inhibition curve with a large enough effect in the polarisation, with a control signal flat, not every such curve was filed as active; inconclusive = small, poorly fitted or top-dose-only effect, or effect the other way, or a change in a side signal; inactive = no such curve, though single readings can be large or run the other way; the % refers to the polarisation; also: potency is read from the fitted curve at half-maximal effect; % of control where 0% means no effect
Menin MLL FP FL = inhibitors of human menin-MLL interaction, wild-type MLL peptide. 290,000 tested, under 10 active. Fluorescence polarization, fluorescein-MLL peptide displacement from menin. FP activity change, % at 61.4 µM. AID 1766; active = well fitted curve in the direction sought with a large enough effect in the polarisation, not every such curve was filed as active; inconclusive = small, poorly fitted or top-dose-only effect, or effect the other way, or a change in a side signal; inactive = no such curve, though single readings can be large or run the other way; the % refers to the polarisation; also: % of control where 0% means no effect
MLL CXXC FP-Fl = inhibitors of human MLL CXXC domain-DNA interaction; shares compounds with CXXC DNA block; MLL CXXC-DNA binding, fluorescein FP; Potency, µM (series often up to 345 µM), without a hit: at the top dose activity change, negative = inhibition, actives largely listed as inhibitors; actives 70% (n = 200); AID 624160; also: potency is read from the fitted curve at half-maximal effect; nearly all actives have a fitted effect of over 80% in size
MLL CXXC TxRed = MLL CXXC-DNA interaction inhibition, Texas Red FP. shares compounds with CXXC DNA block. MLL CXXC-DNA binding, Texas Red fluorescence polarization. Potency, µM (top dose mostly 345 µM), without a hit: top-dose activity change, negative = inhibition, hits mostly inhibitors. actives 40% (n = 200); also: potency is read from the fitted curve at half-maximal effect; % is scaled to controls: 0 for no effect and ±100 for the full control effect; nearly all actives have a fitted effect of over 75% in size
MLL CXXC TRF = MLL CXXC-DNA interaction inhibition, HTRF readout; MLL CXXC-DNA binding, HTRF, biochemical; AID 624162; Potency, µM (top dose mostly 172 µM), for the others: at the top dose activity change, negative = inhibition, usual class: inhibitors; actives 30% (n = 210); shares compounds with CXXC DNA block; also: % is scaled to controls: 0 for no effect and ±100 for the full control effect; nearly all actives have a fitted effect of over 80% in size
* = called active by the depositor; u = inconclusive; x = not tested or not shown; [ ] = dose if it differs, or a comment. Many of the other results were omitted from the sample, so hits are more common in it than they were. Unless noted, calls follow the shape of the dose curve; as a rule, active = well fitted inhibition curve with a large enough effect; inconclusive = small, poorly fitted or top-dose-only effect; inactive = no such curve, though single readings can be large or run the other way.

SMILES	CXXC DNA block	Menin-MLL TR inh	Menin MLL FP FL	MLL CXXC FP-Fl	MLL CXXC TxRed	MLL CXXC TRF
CC12CCC=CC1C(c1ccc(C(F)(F)F)cc1)N(Cc1ccccc1)C2=O (stereo unspecified)	x	-16%	0	x	x	x
Cc1nc2nc(-c3ccc(Cl)cc3)cn2nc1C	-2%	x	-2	x	x	x
O=[N+]([O-])c1cccc(-c2cn3ccccc3n2)c1	3%	19%	1	x	x	x
O=C1OCCC1N(C(=O)C1CC1)c1cccc(Cl)c1 (stereo unspecified)	x	5%	2	x	x	x
COc1cc(/C=C2\C(=O)NN(c3ccc(C)cc3)C2=O)cc([N+](=O)[O-])c1O	22µM*	u	3	18µM*	89µM*	97%
OCC1OC([S-])[C@H](O)C(O)C1O.[Au+] (stereo partly specified)	-10%	5%	-1	x	x	x
CN(C)C1CCN(CCCOc2ccc(-c3ccc(C#N)cc3)cc2)C1 (stereo unspecified)	x	3%	-1	x	x	x
O=C(OCC1OC(OC(=O)c2cc(O)c(O)c(OC(=O)c3cc(O)c(O)c(O)c3)c2)[C@@H](OC(=O)c2cc(O)c(O)c(OC(=O)c3cc(O)c(O)c(O)c3)c2)C(OC(=O)c2cc(O)c(O)c(OC(=O)c3cc(O)c(O)c(O)c3)c2)C1OC(=O)c1cc(O)c(O)c(OC(=O)c2cc(O)c(O)c(O)c2)c1)c1cc(O)c(O)c(OC(=O)c2cc(O)c(O)c(O)c2)c1 (stereo partly specified)	63µM*	u	u	3.6µM*	4.5µM*	0.39µM*
CC(=O)N[C@H]1CSSC[C@@H](C(=O)N2CCC[C@H]2C(=O)N2CCC[C@H]2C(=O)N[C@@H](CCCCN)C(=O)N[C@@H](CC(=O)O)C(N)=O)NC(=O)CNC(=O)[C@H](Cc2c[nH]c3ccccc23)NC(=O)[C@H](CCCNC(=N)N)NC(=O)[C@@H](Cc2ccc(Cl)c(Cl)c2)NC(=O)[C@H](Cc2cnc[nH]2)NC(=O)[C@H](CCC(=O)O)NC1=O	x	3%	-3	x	x	x
CCCCC1(C)OC(=O)C(=Cc2ccc(-c3ccc(Cl)c(C(=O)O)c3)o2)C(=O)O1 (stereo unspecified)	40µM*	x	20	22µM*	45µM*	49µM*
CC[C@H](C)[C@H](NC(=O)[C@H](Cc1ccccc1)NC(=O)[C@H](CCC(=O)O)NC(=O)[C@H](CCCCN)NC(=O)[C@H](C)NC(=O)[C@H](C)NC(=O)[C@H](CCC(N)=O)NC(=O)CNC(=O)[C@H](CCC(=O)O)NC(=O)[C@H](CC(C)C)NC(=O)[C@H](Cc1ccc(O)cc1)NC(=O)[C@H](CO)NC(=O)[C@H](CO)NC(=O)[C@@H](NC(=O)[C@H](CC(=O)O)NC(=O)[C@H](CO)NC(=O)[C@@H](NC(=O)[C@H](Cc1ccccc1)NC(=O)[C@@H](NC(=O)CNC(=O)[C@H](CCC(=O)O)NC(=O)[C@H](C)NC(=O)[C@@H](N)Cc1cnc[nH]1)[C@@H](C)O)[C@@H](C)O)C(C)C)C(=O)N[C@@H](C)C(=O)N[C@@H](Cc1c[nH]c2ccccc12)C(=O)N[C@@H](CC(C)C)C(=O)N[C@H](C(=O)N[C@@H](CCCCN)C(N)=O)C(C)C	x	4%	0	x	x	x
CC1(OC(=O)C2CCCC2)C(=O)C=C2C=C(c3ccsc3)N(c3cccc(C#N)c3)C=C2C1=O (stereo unspecified)	x	u	14[11.7 µM]	x	x	x
OC(Cn1cncn1)c1ccc(Cl)cc1 (stereo unspecified)	-1%	0%	-1	x	x	x
O=C(O)CN1C(=O)/C(=C\c2cccc(OCc3ccc(Cl)cc3Cl)c2)SC1=S	u	54%	1	u	23%	-103%
C/C(=N\Nc1nc2ccccc2c(=O)n1O)c1ccco1	u	17%	-1	u	u	u
C=C(C)C(=O)OCCOC(=O)C(=C)C	x	20%	-1	x	x	x
CCN(CC)CCC[C@H](C)Nc1c2ccc(Cl)cc2nc2ccc(OC)cc12	45µM*	-23%[24.8 µM]	u	50µM*	u	0%
CCOC(=O)COc1ccc(/C=C2/C(=O)NN(c3ccc(F)cc3)C2=O)cc1OC	u	11%	4	u	u	18%
COc1cccc(CNCCO)c1OCc1ccc(Cl)cc1	2%	-4%	-2	x	x	x
O=C(Nc1cc(C(=O)Nc2ccc(S(=O)(=O)O)cc2S(=O)(=O)O)cc(C(=O)Nc2ccc(S(=O)(=O)O)cc2S(=O)(=O)O)c1)Nc1cc(C(=O)Nc2ccc(S(=O)(=O)O)cc2S(=O)(=O)O)cc(C(=O)Nc2ccc(S(=O)(=O)O)cc2S(=O)(=O)O)c1	3.5µM*	u	u	4.5µM*	11µM*	3.1µM*
CCNC(=O)Cc1c(OC)ccc2cc(Br)ccc12	-12%	-12%	0	x	x	x
O=c1ccn(C2OC(COP(=O)(O)OC3C(CO)OC(n4ccc(=O)[nH]c4=O)C3O)C(O)C2O)c(=O)[nH]1 (stereo unspecified)	6%	9%	5	x	x	x
Cc1ccccc1S(=O)(=O)NC1OC(=O)C(Oc2ccccc2)=C1Br (stereo unspecified)	u	u	0	x	x	x
Fc1ccccc1COc1ccc(Br)cc1CNCc1ccncc1	-20%	u	-1	x	x	x
Cc1ccccc1S(=O)(=O)NC1OC(=O)C(Cl)=C1Cl (stereo unspecified)	u	0%	2	45µM*	159µM*	u
SMILES	CXXC DNA block	Menin-MLL TR inh	Menin MLL FP FL	MLL CXXC FP-Fl	MLL CXXC TxRed	MLL CXXC TRF
COc1cc(/C=C2\C(=O)NN(c3ccccc3)C2=O)cc([N+](=O)[O-])c1O	25µM*	u	7	45µM*	113µM*	26%
CSC1=NCCCN1C(=O)c1c(-c2ccccc2Cl)noc1C	u	x	-3	u	25%	-5%
COc1ccc(OC)c(C2=Nn3c(nnc3-c3ccc(OC)c(OC)c3)SC2)c1	x	2%	-1	x	x	x
CSC1=NCCN1C(=O)c1c(-c2ccccc2Cl)noc1C	2%	8%	0	x	x	x
CCCCN(CC)c1nc(C)nc2c1c(C)c(C)n2-c1c(C)cc(C)cc1C	x	-11%	3	x	x	x
CCOC(=O)/C(=C\C=C1/Sc2cc(OCC)c(OCC)cc2N1CC)C(C)=O	u	-15%	u	x	x	x
CCOC(=O)c1sc(NC(=O)CCCCCN2C(=O)c3cccc4cccc(c34)C2=O)nc1C	6%	x	1	x	x	x
CC#CCN1c2ccccc2[C@]23C[C@@H](C(=O)OC)N(C(=O)c4cccs4)C2=NC(C(=O)OC)=C(C(=O)OC)[C@H]13	x	-5%[11.7 µM]	-3[11.7 µM]	x	x	x
O=c1[nH]c2ccccc2c2nc3ccccn3c12	-17%	u	-3	x	x	x
C=Cc1c(C)/c2[n-]/c1=C\c1[n-]c(c(CC)c1C)/C=c1\[n-]c3c(c1C)C(=O)C(C(=O)[O-])C=3c1[n-]c(c(C)c1CCC(=O)[O-])\C=2.[Cu].[Na+].[Na+] (stereo unspecified)	u	u	-27	45µM*	126µM*	7.7µM*
O=S1(=O)C2CC3CCC2(CN1Cc1ccccc1)O3 (stereo unspecified)	x	3%	3	x	x	x
COc1ccc(Cl)cc1-c1ccc(C(=O)O)o1	x	-7%[94.6 µM]	-1[94.6 µM]	x	x	x
CCc1sc(C(C2C(=O)CC(C)(C)CC2=O)C2C(=O)CC(C)(C)CC2=O)cc1[N+](=O)[O-]	u	5%	-4	0%	113µM*	31µM*
CCN(CC)C(=O)c1sc2nc(-c3cccs3)cc(-c3ccc(Cl)cc3)c2c1N	u	u	14	x	x	x
C#CCOc1ccc(C(=O)N(C)c2ccccc2I)cc1	x	-7%	0	x	x	x
Cc1nc(NCc2ccccc2)c2nc(-c3ccccc3)n(CC(C)(C)CN(C)C)c2n1	x	0%	3	x	x	x
Cc1nc2nc(-c3cccs3)cn2nc1C	35µM*	-1%	u	126µM*	-3%	-1%

Screens as filed in PubChem BioAssay.
